According to PubChem BioAssay AID1159580 (chemical genetic matrix, 2015):
Where “and” joins values, the source holds several entries; their conditions need not be identical. Identical values can stand only once. Hit rate of the full screen: of about 5,500 compounds, about 2,000 (36%) were called active. Inconclusive results (about 18%) are left out. Cut-off read from the data, not from the text of the source: active = normalized growth mostly below about 0.91 (no sharp cut-off); inconclusive = no clear call, values can overlap the other calls; inactive = mostly above about 0.92. Some of the results follow.

Experiment: chemical genetic growth profiling, strain panel (AID 1159580);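 note: tested at 20 µM; growth read once vehicle control cultures reached saturation at 30 °C; 1 = growth at the plate median or of vehicle wells; lower values mean less growth of the strain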
Conditions: S. cerevisiae deletion strains, growth OD

Measured: normalized growth

COC1(C)CCC2OC2(C)CCC2C1CC2(C)C (centres undefined)
inactive: locus YAL013W, strain DEP1, hits give low values 1 | locus YAL021C, strain ccr4, hits give low values 1 | locus YAL026C, strain drs2, hits give low values 1.03 | locus YAL030W, strain snc1, hits give low values 1.01 | locus YBL061C, strain skt5, hits give low values 1.01 | locus YBR009C, strain hhf1, hits give low values 0.991 | locus YBR021W, strain FUR4, hits give low values 1.02 | locus YBR023C, strain chs3, hits give low values 1 | locus YBR171W, strain sec66, hits give low values 1.02 | locus YBR229C, strain ROT2, hits give low values 1.01 | locus YBR231C, strain swc5, hits give low values 1.02 | locus YBR279W, strain paf1, hits give low values 0.998 | locus YCL011C, strain gbp2, hits give low values 1.01 | locus YCL016C, strain dcc1, hits give low values 1 | locus YCL029C, strain bik1, hits give low values 0.998 | locus YCL061C, strain MRC1, hits give low values 1 | locus YCL069W, strain vba3, hits give low values 1.02 | locus YCR088W, strain abp1, hits give low values 1.01 | locus YDL005C, strain med2, hits give low values 1.01 | locus YDL035C, strain GPR1, hits give low values 1.01 | locus YDL040C, strain nat1, hits give low values 1.01 | locus YDL074C, strain BRE1, hits give low values 1.01 | locus YDL101C, strain DUN1, hits give low values 1.02 | locus YDL134C, strain PPH21, hits give low values 1.04 | locus YDL185W, strain tfp1, hits give low values 1.01 | locus YDL192W, strain arf1, hits give low values 0.99 | locus YDR001C, strain nth1, hits give low values 1.01 | locus YDR069C, strain doa4, hits give low values 1.01 | locus YDR101C, strain arx1, hits give low values 0.993 | locus YDR137W, strain rgp1, hits give low values 1 | locus YDR150W, strain NUM1, hits give low values 0.98 | locus YDR159W, strain sac3, hits give low values 0.997 | locus YDR162C, strain NBP2, hits give low values 0.995 | locus YDR195W, strain ref2 1.02 | locus YDR297W, strain sur2, hits give low values 0.997 | locus YDR318W, strain mcm21, hits give low values 1.01 | locus YDR334W, strain swr1, hits give low values 1.02 | locus YDR335W, strain msn5, hits give low values 1.02 | locus YDR388W, hits give low values 1.01 | locus YDR392W, strain spt3, hits give low values 0.818 | locus YDR502C, strain sam2, hits give low values 1.04 | locus YEL003W, strain gim4, hits give low values 1.01 | locus YEL037C, strain rad23, hits give low values 1.01 | locus YEL061C, strain CIN8 (second series), hits give low values 1.02 | locus YER015W, strain faa2, hits give low values 1 | locus YER016W, strain bim1, hits give low values 1.01 | locus YER110C, hits give low values 1.02 | locus YER111C, strain swi4, hits give low values 1 | locus YER155C, strain BEM2 (second series), hits give low values 0.995 | locus YER155C, strain BEM2, hits give low values 0.996 | locus YER167W, strain BCK2, hits give low values 0.997 | locus YFR010W, strain ubp6, hits give low values 1.03 | locus YGL078C, strain dbp3, hits give low values 1.05 | locus YGL086W, strain mad1, hits give low values 1 | locus YGL167C, strain pmr1, hits give low values 1.01 | locus YGL173C, strain kem1, hits give low values 1.01 | locus YGL227W, strain vid30, hits give low values 1.01 | locus YGL240W, strain doc1, hits give low values 1 | locus YGL248W, strain PDE1, hits give low values 1.05 | locus YGL253W, strain hxk2, hits give low values 1.01 | locus YGR078C, strain PAC10, hits give low values 1.05 | locus YGR135W, strain pre9, hits give low values 1.06 | locus YGR252W, strain gcn5, hits give low values 1.03 | locus YHR013C, strain ard1, hits give low values 1.03 | locus YHR027C, strain rpn1, hits give low values 1.02 | locus YHR030C, strain SLT2, hits give low values 1.01 | locus YHR079C, strain IRE1 (second series), hits give low values 1 | locus YHR079C, strain IRE1, hits give low values 1.04 | locus YHR094C, strain hxt1, hits give low values 1.01 | locus YHR129C, strain ARP1, hits give low values 1.01 | locus YHR142W, strain chs7, hits give low values 1.03 | locus YHR200W, strain rpn10, hits give low values 1.02 | locus YIL066C, strain RNR3, hits give low values 1 | locus YIL073C, strain SPO22, hits give low values 1.06 | locus YIL125W, strain kgd1, hits give low values 0.981 | locus YIR030C, strain dcg1, hits give low values 0.999 | locus YJL092W, strain hpr5, hits give low values 1.01 | locus YJL095W, strain BCK1 (second series), hits give low values 1.01 | locus YJL095W, strain BCK1, hits give low values 1.11 and 1.04 | locus YJL115W, strain asf1, hits give low values 1.01 | locus YJL129C, strain trk1, hits give low values 1.01 | locus YJL134W, strain LCB3, hits give low values 1.01 | locus YJL154C, strain vps35, hits give low values 1.02 | locus YJL164C, strain tpk1, hits give low values 1.01 | locus YJL166W, strain qcr8, hits give low values 1.02 | locus YJL168C, strain set2, hits give low values 0.988 | locus YJL187C, strain SWE1 (second series), hits give low values 1.05 | locus YJL187C, strain SWE1, hits give low values 1 | locus YJR043C, strain POL32, hits give low values 0.99 | locus YJR066W, strain TOR1, hits give low values 0.962 | locus YKL009W, strain mrt4, hits give low values 1.04 | locus YKL068W, hits give low values 1 | locus YKL085W, strain MDH1 (second series), hits give low values 1 | locus YKL085W, strain MDH1, hits give low values 1 | locus YKL160W, strain elf1, hits give low values 1 | locus YKL190W, strain CNB1, hits give low values 1 | locus YKR001C, strain vps1, hits give low values 1.02 | locus YKR026C, strain gcn3, hits give low values 1.01 | locus YKR091W, strain srl3, hits give low values 1.01 | locus YLL001W, strain dnm1, hits give low values 0.989 | locus YLL026W, hits give low values 0.991 | locus YLL041C, strain sdh2, hits give low values 1.02 | locus YLR027C, strain aat2, hits give low values 0.993 | locus YLR039C, strain RIC1, hits give low values 1.06 | locus YLR058C, strain SHM2, hits give low values 1.03 | locus YLR102C, strain apc9, hits give low values 0.997 | locus YLR113W, strain HOG1, hits give low values 1.03 | locus YLR221C, strain rsa3, hits give low values 1.01 | locus YLR258W, strain gsy2, hits give low values 1.01 | locus YLR262C, strain YPT6 (second series), hits give low values 0.979 | locus YLR262C, strain YPT6, hits give low values 1.07 | locus YLR268W, strain sec22, hits give low values 0.983 | locus YLR320W, strain mms22, hits give low values 1 | locus YLR342W, strain FKS1, hits give low values 1 | locus YLR357W, strain rsc2, hits give low values 1.02 | locus YLR370C, strain arc18, hits give low values 1 | locus YLR371W, strain rom2, hits give low values 1.01 | locus YLR384C, strain iki3, hits give low values 1 | locus YLR418C, strain cdc73, hits give low values 1.04 | locus YML016C, strain PPZ1, hits give low values 1.02 | locus YML032C, strain rad52, hits give low values 1 | locus YML120C, strain ndi1, hits give low values 1.01 | locus YML124C, strain tub3, hits give low values 1 | locus YMR058W, strain fet3, hits give low values 1.01 | locus YMR078C, strain ctf18, hits give low values 1.01 | locus YMR125W, strain sto1, hits give low values 0.997 | locus YMR129W, hits give low values 1.01 | locus YMR205C, strain PFK2, hits give low values 0.981 | locus YMR223W, strain ubp8, hits give low values 1.01 | locus YMR231W, strain pep5, hits give low values 1 | locus YMR307W, strain GAS1, hits give low values 1.02 | locus YNL067W, strain RPL9B, hits give low values 1.04 | locus YNL071W, strain lat1, hits give low values 1.01 | locus YNL153C, strain GIM3, hits give low values 1.04 | locus YNL183C, strain NPR1, hits give low values 0.972 | locus YNL209W, strain ssb2, hits give low values 1.01 | locus YNL233W, strain BNI4, hits give low values 1.06 | locus YNL248C, strain rpa49, hits give low values 1.02 | locus YNL250W, strain rad50, hits give low values 1.03 | locus YNL271C, strain bni1, hits give low values 1.01 | locus YNL298W, strain CLA4, hits give low values 1.02 | locus YNL307C, strain MCK1, hits give low values 1.01 | locus YNL322C, strain KRE1 (second series), hits give low values 1.01 | locus YNR049C, strain mso1, hits give low values 1.01 | locus YNR052C, strain pop2, hits give low values 1.03 | locus YOL012C, strain htz1 1.84 | locus YOL147C, strain pex11, hits give low values 1.01 | locus YOR001W, strain rrp6, hits give low values 1.02 | locus YOR061W, strain CKA2, hits give low values 1.01 | locus YOR069W, strain VPS5, hits give low values 1.01 | locus YOR070C, strain gyp1, hits give low values 1.02 | locus YOR080W, strain dia2, hits give low values 1 | locus YOR083W, strain WHI5, hits give low values 0.996 | locus YOR106W, strain vam3, hits give low values 1.01 | locus YOR136W, strain idh2, hits give low values 1.01 | locus YOR144C, strain elg1, hits give low values 0.994 | locus YOR184W, strain ser1, hits give low values 0.976 | locus YOR231W, strain MKK1, hits give low values 1.07 | locus YOR265W, strain rbl2, hits give low values 1.02 | locus YOR270C, strain vph1, hits give low values 1.15 | locus YOR290C, strain snf2, hits give low values 1.02 | locus YOR316C, strain cot1, hits give low values 1.01 | locus YPL051W, strain arl3, hits give low values 0.976 | locus YPL055C, strain LGE1, hits give low values 1 | locus YPL078C, strain atp4, hits give low values 1.01 | locus YPL106C, strain sse1, hits give low values 1.01 | locus YPL240C, strain hsp82, hits give low values 1.01 | locus YPL241C, strain CIN2, hits give low values 0.993 | locus YPL256C, strain CLN2, hits give low values 1.03 | locus YPR119W, strain clb2, hits give low values 1 | locus YPR141C, strain kar3, hits give low values 1.02 | locus YPR163C, strain tif3, hits give low values 1 | locus YPR167C, strain met16, hits give low values 1.01 | strain wtn01, hits give low values 0.986
